In the library only some 2.3% were active in any assay of this set; here they are far more common.
MCL1-BIM inh: inhibitors of MCL1 binding to BIM-BH3, primary screen, biochemical, fluorescence polarization. Induced myeloid leukemia cell differentiation protein Mcl-1 (Homo sapiens), Q07820. inhibition, % at 10.9 µM. 320,000 tested, 0.68% active. GST-MCL1 / FITC-Bim-BH3 fluorescence polarization;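 active means inhibition above the mean inhibition of all tested compounds plus 3 SD, set per campaign, cut at about 40% in these data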;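 further: higher means more loss of mP so more displacement of Bim peptide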
Bim-Mcl-1: inhibitors of Bim peptide binding to Mcl-1, primary screen, biochemical, bead-based flow cytometry, multiplex | Induced myeloid leukemia cell differentiation protein Mcl-1 (Homo sapiens), Q07820 | Bim peptide-Mcl-1 binding | inhibition, % at 10 µM | 190,000 tested, 0.1% active | AID 1009, 2008; in the data active means inhibition above about 40%
GLD-1 TGE inh: GLD-1/TGE RNA complex disruptors, primary screen, biochemical, fluorescence polarization. purified GLD-1 + fluorescein TGE RNA. inhibition, % at 5.96 µM. 320,000 tested, 0.44% active. AID 2280, 2010;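 active means percent inhibition above a per-plate cutoff, the plate mean of test compounds plus 3 SD, cut at about 30% in these data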
Target sequence (Q17339 whole entry, looked up): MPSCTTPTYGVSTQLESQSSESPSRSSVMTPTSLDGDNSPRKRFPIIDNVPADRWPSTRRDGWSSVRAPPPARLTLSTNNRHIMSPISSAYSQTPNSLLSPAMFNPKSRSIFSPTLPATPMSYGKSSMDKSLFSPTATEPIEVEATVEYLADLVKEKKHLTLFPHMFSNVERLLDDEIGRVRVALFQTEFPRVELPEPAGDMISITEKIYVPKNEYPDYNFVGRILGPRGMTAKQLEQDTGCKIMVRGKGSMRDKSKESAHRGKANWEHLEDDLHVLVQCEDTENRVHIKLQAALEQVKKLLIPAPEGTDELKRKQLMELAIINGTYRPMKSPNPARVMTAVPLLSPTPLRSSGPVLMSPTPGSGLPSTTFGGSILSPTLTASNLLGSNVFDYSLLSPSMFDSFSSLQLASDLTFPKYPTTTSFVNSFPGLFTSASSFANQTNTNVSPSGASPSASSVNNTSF
Mcl1-Bid inh: Mcl-1/Bid binding inhibitors, primary screen, biochemical, TR-FRET, 1536-well; 220,000 tested, 0.97% active; AID 1021, 2008; TR-FRET Mcl-1/Bid-Dy647 peptide binding; inhibition, % at 21.7 µM; Induced myeloid leukemia cell differentiation protein Mcl-1 (Homo sapiens), Q07820;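 active means compounds that cut the binding signal by more than half at the single screening dose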;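 further: His-tagged Mcl-1 with europium anti-His antibody binding Bid BH3 peptide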
Mcl1 Noxa PPI: Mcl-1/Noxa binding inhibitors, primary screen, biochemical, TR-FRET, 1536-well; inhibition, % at 21.7 µM; 220,000 tested, 1.5% active; TR-FRET Mcl-1/Noxa peptide binding, 2 h;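 active means compounds that cut the protein-peptide binding signal by more than 50% relative to plate controls in a single-dose test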;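 further: His-tagged Mcl-1 with rhodamine Noxa BH3 peptide and terbium anti-His antibody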
BCLXL inh: inhibitors of human Bcl-xL, primary screen, biochemical, fluorescence polarization, HTS; AID 2129, 2009; 320,000 tested, 0.7% active; GST-Bcl-xL / FITC-Bim BH3 peptide fluorescence polarization; inhibition, % at 10.9 µM;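 active means inhibition above the mean of all tested compounds plus 3 SD, cutoff set per campaign, cut at about 30% in these data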;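 further: inhibitors lower millipolarization by displacing the labeled peptide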
Target sequence (Q07817 whole entry, looked up): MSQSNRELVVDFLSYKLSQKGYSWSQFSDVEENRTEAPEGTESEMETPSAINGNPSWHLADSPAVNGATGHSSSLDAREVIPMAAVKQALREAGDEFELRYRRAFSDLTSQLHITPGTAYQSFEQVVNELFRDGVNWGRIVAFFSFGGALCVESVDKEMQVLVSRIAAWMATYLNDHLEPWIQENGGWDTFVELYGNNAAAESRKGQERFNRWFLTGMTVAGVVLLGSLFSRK
Hits are given with their value.

For CN1C(=S)N(c2cccnc2)C(=O)/C1=C\c1ccc(N(C)C)cc1 the results were Bim-Mcl-1 inactive, Mcl1-Bid inh 83 and Mcl1 Noxa PPI inactive.
Screening CC(=O)c1cc(C#N)c(NCCCN(C)C)nc1C returned MCL1-BIM inh inactive, Bim-Mcl-1 inactive, GLD-1 TGE inh inactive, Mcl1-Bid inh 56, Mcl1 Noxa PPI inactive and BCLXL inh inactive.
Screening CCOC(=O)/C(C#N)=C1/C(=O)N(Cc2ccccc2)c2ccccc21 returned Bim-Mcl-1 inactive, Mcl1-Bid inh inactive and Mcl1 Noxa PPI inactive.
Cc1cc(C)cc(N=Cc2[nH]c3ccc(Br)c(Cl)c3c2O)c1 was read as MCL1-BIM inh inactive, Bim-Mcl-1 inactive, GLD-1 TGE inh inactive, Mcl1-Bid inh inactive, Mcl1 Noxa PPI 52.1 and BCLXL inh inactive.
O=c1cc(CN2CCN(c3ccc(O)cc3)CC2)nc2scc(-c3ccccc3)n12 was read as MCL1-BIM inh inactive, Bim-Mcl-1 inactive, GLD-1 TGE inh inactive, Mcl1-Bid inh inactive, Mcl1 Noxa PPI 67 and BCLXL inh inactive.
`O=C1NC(CCc2ccccc2)C(=O)N1Cc1ccccc1Cl` (stereo unspecified) gave MCL1-BIM inh inactive, Bim-Mcl-1 inactive, GLD-1 TGE inh inactive, Mcl1-Bid inh 95.2, Mcl1 Noxa PPI inactive and BCLXL inh inactive.
O=[N+]([O-])c1ccc(-c2nc(NCc3ccccc3)c3ccccc3n2)cc1 was read as MCL1-BIM inh inactive, Bim-Mcl-1 inactive, GLD-1 TGE inh inactive, Mcl1-Bid inh inactive, Mcl1 Noxa PPI 56 and BCLXL inh inactive.
Screening NC(=O)c1nsc(C(=O)N(c2cccc(F)c2)C(C(=O)NCc2ccccc2)c2ccc(O)cc2)c1N (stereo unspecified) returned MCL1-BIM inh inactive, GLD-1 TGE inh inactive and BCLXL inh inactive.
Screening O=C(Oc1ccccc1[N+](=O)[O-])c1cccnc1 returned MCL1-BIM inh inactive, Bim-Mcl-1 inactive, GLD-1 TGE inh inactive, Mcl1-Bid inh inactive, Mcl1 Noxa PPI inactive and BCLXL inh inactive.
Screening CC(C)c1nc2sc3c(=O)[nH]c(=S)[nH]c3c2c2c1CCCC2 returned MCL1-BIM inh inactive, GLD-1 TGE inh inactive, Mcl1-Bid inh inactive, Mcl1 Noxa PPI 57 and BCLXL inh inactive.
For O=[N+]([O-])c1ccc(/C=N/NC(=S)Nc2ccc(Cl)cc2Cl)s1 the results were MCL1-BIM inh inactive, GLD-1 TGE inh inactive, Mcl1-Bid inh 80, Mcl1 Noxa PPI 87 and BCLXL inh inactive.
For O=C(c1ccccc1)N1CCN(C2CCCCCC2)CC1 the results were MCL1-BIM inh inactive, Bim-Mcl-1 inactive, GLD-1 TGE inh inactive, Mcl1-Bid inh 66, Mcl1 Noxa PPI inactive and BCLXL inh inactive.
Nc1nc(Cl)cc(N2CCCC2)n1 was read as MCL1-BIM inh inactive, Bim-Mcl-1 inactive, GLD-1 TGE inh inactive, Mcl1-Bid inh inactive, Mcl1 Noxa PPI inactive and BCLXL inh inactive.
O=C(C1CCN(CC2CC=CCC2)CC1)N(CCc1ccccc1)Cc1ccccc1 (stereo unspecified) was read as MCL1-BIM inh inactive, Bim-Mcl-1 inactive, GLD-1 TGE inh inactive, Mcl1-Bid inh 74, Mcl1 Noxa PPI inactive and BCLXL inh inactive.
CC1CCCN(C(=O)c2ccc(COc3ccccc3Br)cc2)C1 (stereo unspecified) was read as MCL1-BIM inh inactive, Bim-Mcl-1 inactive, GLD-1 TGE inh inactive, Mcl1-Bid inh inactive, Mcl1 Noxa PPI inactive and BCLXL inh inactive.
CN(CC(=O)Nc1ccc(F)cc1)C(=O)CSc1nc2ncc(Cl)cc2[nH]1 was read as MCL1-BIM inh inactive, Bim-Mcl-1 inactive, GLD-1 TGE inh inactive, Mcl1-Bid inh inactive, Mcl1 Noxa PPI 67 and BCLXL inh inactive.
For C=CCN1C(=O)C(Cc2ccccc2)SC1=Nc1ccc(C(=O)O)cc1 (stereo unspecified) the results were MCL1-BIM inh inactive, Bim-Mcl-1 inactive, GLD-1 TGE inh inactive, Mcl1-Bid inh inactive, Mcl1 Noxa PPI inactive and BCLXL inh inactive.
CCC(/C=C1\Sc2ccc(OC)cc2N1CCO)=C\c1sc2ccc(OC)cc2[n+]1CCO was read as MCL1-BIM inh inactive, Bim-Mcl-1 42, GLD-1 TGE inh inactive, Mcl1-Bid inh inactive, Mcl1 Noxa PPI inactive and BCLXL inh inactive.
For O=C(NCC(c1cccs1)N1CCOCC1)c1cc(-c2ccc(F)cc2)nc2ccccc12 (stereo unspecified) the results were MCL1-BIM inh inactive, Bim-Mcl-1 inactive, GLD-1 TGE inh inactive, Mcl1-Bid inh inactive, Mcl1 Noxa PPI inactive and BCLXL inh inactive.
`O=C(CN1CCN(c2ccccc2O)CC1)Nc1cc([N+](=O)[O-])ccc1Cl` gave MCL1-BIM inh inactive, Bim-Mcl-1 inactive, GLD-1 TGE inh inactive, Mcl1-Bid inh inactive, Mcl1 Noxa PPI 67 and BCLXL inh inactive.
Screening Cc1cc(C(=O)N/N=C2\CCCC(=O)C2)c2ccccc2n1 returned MCL1-BIM inh inactive, Bim-Mcl-1 inactive, GLD-1 TGE inh 74, Mcl1-Bid inh inactive, Mcl1 Noxa PPI inactive and BCLXL inh inactive.
For O=C1c2ccccc2S(=O)(=O)c2cc(N3CCc4ccccc4C3)ccc21 the results were MCL1-BIM inh inactive, GLD-1 TGE inh inactive and BCLXL inh 39.
Screening Cc1cc(/C=N/Nc2ccc([N+](=O)[O-])cn2)c(C)n1-c1ccc(C(=O)O)cc1 returned MCL1-BIM inh inactive, Bim-Mcl-1 inactive, GLD-1 TGE inh inactive, Mcl1-Bid inh 66, Mcl1 Noxa PPI 99 and BCLXL inh inactive.
Screening CC(=O)c1ccc2c(c1)C1C=CCC1C(c1ccncc1)N2 (stereo unspecified) returned MCL1-BIM inh inactive, Bim-Mcl-1 inactive, GLD-1 TGE inh inactive, Mcl1-Bid inh inactive, Mcl1 Noxa PPI 51 and BCLXL inh inactive.
Screening Cc1ccc(C(=O)Nc2ccc(N3CCCC3)cc2)c(C)c1 returned MCL1-BIM inh inactive, Bim-Mcl-1 inactive, GLD-1 TGE inh inactive, Mcl1-Bid inh inactive, Mcl1 Noxa PPI 75 and BCLXL inh inactive.
For c1ccc(-c2nnc(OCCN3CCOCC3)c3ccccc23)cc1 the results were MCL1-BIM inh inactive, Bim-Mcl-1 79.0, GLD-1 TGE inh inactive, Mcl1-Bid inh inactive, Mcl1 Noxa PPI inactive and BCLXL inh inactive.
For COc1ccc2nc(NC(=O)c3cccc(-c4cc5ccccc5oc4=O)c3)sc2c1 the results were MCL1-BIM inh inactive, Bim-Mcl-1 inactive, GLD-1 TGE inh inactive, Mcl1-Bid inh 87, Mcl1 Noxa PPI 54 and BCLXL inh inactive.
`O=C1N/C(=N\N=C\c2cccnc2)SC1Cc1ccc(SC(F)F)cc1` (stereo unspecified) gave MCL1-BIM inh inactive, Bim-Mcl-1 inactive, GLD-1 TGE inh inactive, Mcl1-Bid inh inactive, Mcl1 Noxa PPI inactive and BCLXL inh inactive.

Bioassay records as filed in PubChem BioAssay.
